Laboratory results taken from the supplement of paper PMC10849652.
The full data set covers some 7,900 targets. This sample favours those with a hit. About 0.6% of all pairs of compound and target were hits.

Legend:
Experiment in all cases: log2 fold change, soluble protein after heating vs DMSO (PISA); higher = thermal stabilisation; K562 cells, 10 uM, 30 min; active = over 0.2 and 3.5 SD of the protein, either way, in both replicates (recomputed)
[1] = compound: Cc1ccc(NC(=O)c2ccc(CN3CC[C@H](N(C)C)C3)c(C(F)(F)F)c2)cc1Nc1nccc(-c2cncnc2)n1 [bafetinib]
Outline: (§1)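 For each measurement, 10 μM compound was applied for 30 min to K562 cells at 2×10^6 cells/mL. Aliquots were heated for 3 min across 48°C-58°C, pooled, and extracted in PBS with 0.5% NP-40 at 4°C; the supernatant after 21,000xg for 90 min was soluble protein. This was quantified by TMTpro 16plex LC-MS/MS with channel sums equalised, and thermal stability was reported relative to control samples from duplicates, on a log2 fold-change scale.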

[2] = compound: Cc1cccc(CC(=O)N2CCc3c2ccc(-c2cn(C)c4ncnc(N)c24)c3F)n1
Outline: as §1

[3] = compound: Cc1cn(-c2cc(NC(=O)c3ccc(C)c(Nc4nccc(-c5cccnc5)n4)c3)cc(C(F)(F)F)c2)cn1 [nilotinib]
Outline: as §1

[4] = compound: Cc1nc(Nc2n[nH]c3c2CN(C(=O)N[C@H](CN(C)C)c2ccccc2)C3(C)C)c2sccc2n1
Outline: as §1

[5] = compound: Cc1nc(Nc2ncc(C(=O)Nc3c(C)cccc3Cl)s2)cc(N2CCN(CCO)CC2)n1 [dasatinib]
Outline: as §1

[6] = compound: Cc1ncc(-c2ccnc(Nc3ccc(S(C)(=O)=O)cc3)n2)n1C(C)C
Outline: as §1

[7] = compound: Cn1cc(-c2ccc3c(c2)CCN3C(=O)Cc2cccc(C(F)(F)F)c2)c2c(N)ncnc21
Outline: as §1

[8] = compound: Cn1cc(-c2ccc3nnc(C(F)(F)c4ccc5ncccc5c4)n3n2)cn1
Outline: as §1

[9] = compound: Cn1cncc1[C@@](N)(c1ccc(Cl)cc1)c1ccc2c(c1)c(-c1cccc(Cl)c1)cc(=O)n2C [tipifarnib]
Outline: as §1

[10] = compound: FC(F)(F)c1ccc(/C=C/c2nc(COc3ccc(CCCCn4ccnn4)cc3)co2)cc1 [mubritinib]
Outline: as §1

Measured: log2 fold change

WNK1 isoform 7 (UniProt Q9H4A3)
inactive: [1] -0.038 | [2] 0.046 | [3] -0.029 | [4] -0.071 | [5] 0.102 | [6] 0.022 | [7] 0.178 | [8] -0.022 | [9] -0.022 | [10] 0.036

TPR (UniProt P12270)
inactive: [1] -0.011 | [2] -0.004 | [3] 0.056 | [4] 0.04 | [5] 0.158 | [6] 0.047 | [7] -0.184 | [8] -0.017 | [9] 0.002 | [10] 0.089

TTI1 (UniProt O43156)
inactive: [1] -0.006 | [2] 0.165 | [3] -0.036 | [4] -0.102 | [5] -0.076 | [6] 0.039 | [7] 0.085 | [8] 0 | [9] -0.103 | [10] 0.095

TSPAN13 (UniProt O95857)
Chain of UniProt O95857 (O95857 whole entry, looked up): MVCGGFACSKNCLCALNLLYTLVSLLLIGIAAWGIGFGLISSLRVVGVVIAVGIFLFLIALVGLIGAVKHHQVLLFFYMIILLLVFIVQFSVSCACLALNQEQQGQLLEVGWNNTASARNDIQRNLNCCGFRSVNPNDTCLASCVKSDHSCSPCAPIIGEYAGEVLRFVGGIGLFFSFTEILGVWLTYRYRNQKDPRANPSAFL
inactive: [1] -0.101 | [2] 0.014 | [3] 0.056 | [4] -0.035 | [5] -0.163 | [6] -0.095 | [7] -0.038 | [8] 0.095 | [9] -0.008 | [10] 0.226

UGDH (UniProt O60701)
inactive: [1] 0.018 | [2] 0.062 | [3] -0.045 | [5] -0.043 | [6] -0.24 | [7] 0.151 | [8] 0.09 | [9] -0.034 | [10] 0.202
active: [4] -0.377

TMEM70 (UniProt Q9BUB7)
inactive: [1] -0.141 | [2] 0.026 | [3] 0.028 | [4] -0.003 | [5] -0.094 | [6] 0.018 | [7] 0.06 | [8] 0.023 | [9] -0.02 | [10] 0.017

TRAM1 (UniProt Q15629)
inactive: [1] -0.152 | [2] 0.117 | [3] -0.075 | [4] 0.074 | [5] -0.138 | [6] 0.072 | [7] -0.07 | [8] 0.02 | [9] -0.152 | [10] -0.022

TMEM214 (UniProt Q6NUQ4)
inactive: [1] 0.017 | [2] 0.029 | [3] -0.117 | [4] -0.02 | [5] -0.071 | [6] 0.023 | [7] -0.022 | [8] -0.041 | [9] -0.047 | [10] 0.005

VRK2 (UniProt Q86Y07)
Chain of UniProt Q86Y07 (Q86Y07 whole entry, looked up): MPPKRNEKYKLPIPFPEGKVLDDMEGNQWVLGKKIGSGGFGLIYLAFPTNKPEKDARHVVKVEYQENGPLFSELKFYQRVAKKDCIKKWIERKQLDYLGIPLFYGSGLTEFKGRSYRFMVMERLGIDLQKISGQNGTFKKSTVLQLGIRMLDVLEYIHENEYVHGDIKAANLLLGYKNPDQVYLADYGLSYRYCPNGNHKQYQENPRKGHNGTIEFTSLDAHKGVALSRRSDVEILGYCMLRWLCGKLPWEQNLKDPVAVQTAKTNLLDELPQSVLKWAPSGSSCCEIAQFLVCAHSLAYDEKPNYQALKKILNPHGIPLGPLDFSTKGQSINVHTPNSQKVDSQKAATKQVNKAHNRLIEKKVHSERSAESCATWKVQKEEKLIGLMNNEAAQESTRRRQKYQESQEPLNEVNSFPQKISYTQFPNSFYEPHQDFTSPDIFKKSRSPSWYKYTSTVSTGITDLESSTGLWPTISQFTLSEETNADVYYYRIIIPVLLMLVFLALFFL
inactive: [1] 0.033 | [2] 0.081 | [3] -0.062 | [5] 0.011 | [6] 0.033 | [7] 0.129 | [8] -0.066 | [9] -0.057 | [10] 0.006
active: [4] 0.414

VARS2, A0A0G2JL52
inactive: [1] -0.051 | [2] 0 | [3] -0.043 | [4] 0.012 | [5] 0.009 | [6] 0.003 | [7] 0.037 | [8] -0.021 | [9] -0.01 | [10] -0.049

TRAPPC3 (UniProt O43617)
inactive: [1] -0.033 | [2] 0.003 | [3] -0.007 | [4] -0.023 | [5] -0.021 | [6] -0.001 | [7] 0.025 | [8] 0.041 | [9] -0.047 | [10] 0.035

TMEM223 (UniProt A0PJW6)
inactive: [1] -0.156 | [2] -0.005 | [3] 0.032 | [4] 0.033 | [5] -0.052 | [6] -0.079 | [7] -0.025 | [8] 0.038 | [9] 0.013 | [10] 0.044

UBR2 (UniProt Q8IWV8)
Chain of UniProt Q8IWV8 (Q8IWV8 whole entry, looked up): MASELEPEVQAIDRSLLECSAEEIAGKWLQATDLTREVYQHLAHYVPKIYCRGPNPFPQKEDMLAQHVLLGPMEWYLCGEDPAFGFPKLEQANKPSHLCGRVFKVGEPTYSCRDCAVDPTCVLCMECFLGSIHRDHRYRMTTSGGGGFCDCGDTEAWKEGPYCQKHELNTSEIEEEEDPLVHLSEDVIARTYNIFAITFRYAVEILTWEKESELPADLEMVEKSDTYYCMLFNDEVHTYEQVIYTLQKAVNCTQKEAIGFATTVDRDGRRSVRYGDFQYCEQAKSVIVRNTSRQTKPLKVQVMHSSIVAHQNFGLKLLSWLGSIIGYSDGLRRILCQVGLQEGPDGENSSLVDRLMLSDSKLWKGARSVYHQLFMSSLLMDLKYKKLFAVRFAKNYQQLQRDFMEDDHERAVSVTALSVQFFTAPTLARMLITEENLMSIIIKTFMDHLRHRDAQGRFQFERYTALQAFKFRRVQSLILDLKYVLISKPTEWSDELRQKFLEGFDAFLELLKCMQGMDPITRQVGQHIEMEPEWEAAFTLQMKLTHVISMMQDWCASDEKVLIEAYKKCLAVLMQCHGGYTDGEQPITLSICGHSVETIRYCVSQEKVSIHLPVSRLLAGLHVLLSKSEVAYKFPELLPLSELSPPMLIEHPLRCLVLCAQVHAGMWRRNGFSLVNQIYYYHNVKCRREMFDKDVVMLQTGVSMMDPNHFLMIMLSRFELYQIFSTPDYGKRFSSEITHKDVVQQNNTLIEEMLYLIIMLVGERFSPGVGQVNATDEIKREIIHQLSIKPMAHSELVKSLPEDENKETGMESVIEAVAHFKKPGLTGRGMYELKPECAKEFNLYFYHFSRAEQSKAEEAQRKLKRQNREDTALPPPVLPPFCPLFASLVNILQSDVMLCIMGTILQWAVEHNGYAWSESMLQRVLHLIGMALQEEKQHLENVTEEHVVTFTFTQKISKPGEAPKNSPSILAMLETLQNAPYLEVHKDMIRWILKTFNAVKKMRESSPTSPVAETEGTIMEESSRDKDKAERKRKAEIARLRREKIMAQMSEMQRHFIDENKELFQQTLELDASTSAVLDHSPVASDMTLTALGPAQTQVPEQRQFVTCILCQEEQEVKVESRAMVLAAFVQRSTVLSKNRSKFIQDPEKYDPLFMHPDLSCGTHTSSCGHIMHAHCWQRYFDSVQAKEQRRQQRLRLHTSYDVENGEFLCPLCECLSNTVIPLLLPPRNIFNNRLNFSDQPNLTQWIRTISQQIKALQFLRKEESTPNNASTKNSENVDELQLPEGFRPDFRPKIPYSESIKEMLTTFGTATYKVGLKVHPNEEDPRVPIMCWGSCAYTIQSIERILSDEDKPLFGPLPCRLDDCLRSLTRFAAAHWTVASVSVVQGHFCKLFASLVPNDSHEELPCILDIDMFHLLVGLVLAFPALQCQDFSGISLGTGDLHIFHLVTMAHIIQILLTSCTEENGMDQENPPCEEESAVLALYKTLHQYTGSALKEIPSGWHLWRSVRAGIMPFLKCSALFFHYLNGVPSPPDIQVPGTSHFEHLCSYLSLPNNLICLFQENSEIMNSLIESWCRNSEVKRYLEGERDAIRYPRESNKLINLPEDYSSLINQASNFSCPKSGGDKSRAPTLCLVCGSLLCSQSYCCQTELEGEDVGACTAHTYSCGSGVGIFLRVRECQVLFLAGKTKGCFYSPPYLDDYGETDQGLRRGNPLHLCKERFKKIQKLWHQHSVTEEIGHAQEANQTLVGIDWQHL
inactive: [1] 0.021 | [2] 0.072 | [3] 0.02 | [4] 0.01 | [5] -0.107 | [6] -0.069 | [7] -0.023 | [8] 0.058 | [9] -0.095 | [10] 0.011

VPS33A (UniProt Q96AX1)
inactive: [1] -0.066 | [2] 0.091 | [3] -0.071 | [4] -0.124 | [5] -0.123 | [6] -0.039 | [7] -0.019 | [8] -0.094 | [9] -0.064 | [10] 0.098

TMEM173 (UniProt Q86WV6)
inactive: [1] 0.007 | [2] 0.019 | [3] -0.129 | [4] -0.013 | [5] -0.156 | [6] 0.003 | [7] 0.001 | [8] -0.046 | [9] 0.021 | [10] 0.066

TNFRSF8 (UniProt P28908)
inactive: [1] 0.01 | [2] -0.089 | [3] 0.074 | [4] -0.049 | [5] 0.032 | [6] 0.043 | [7] 0.014 | [8] 0.032 | [9] 0.042 | [10] 0.069

WEE1 (UniProt P30291)
active: [4] -0.905 | [5] 0.805
inactive: [1] -0.152 | [2] -0.062 | [3] 0.182 | [6] 0.311 | [7] -0.043 | [8] -0.037 | [9] -0.037 | [10] 0.394

TRAPPC11 (UniProt Q7Z392)
inactive: [1] 0.065 | [2] 0.05 | [3] -0.098 | [4] -0.129 | [5] -0.159 | [6] 0.01 | [7] -0.04 | [8] -0.03 | [9] -0.06 | [10] 0.04

WDR11 (UniProt Q9BZH6)
Chain of UniProt Q9BZH6 (Q9BZH6 whole entry, looked up): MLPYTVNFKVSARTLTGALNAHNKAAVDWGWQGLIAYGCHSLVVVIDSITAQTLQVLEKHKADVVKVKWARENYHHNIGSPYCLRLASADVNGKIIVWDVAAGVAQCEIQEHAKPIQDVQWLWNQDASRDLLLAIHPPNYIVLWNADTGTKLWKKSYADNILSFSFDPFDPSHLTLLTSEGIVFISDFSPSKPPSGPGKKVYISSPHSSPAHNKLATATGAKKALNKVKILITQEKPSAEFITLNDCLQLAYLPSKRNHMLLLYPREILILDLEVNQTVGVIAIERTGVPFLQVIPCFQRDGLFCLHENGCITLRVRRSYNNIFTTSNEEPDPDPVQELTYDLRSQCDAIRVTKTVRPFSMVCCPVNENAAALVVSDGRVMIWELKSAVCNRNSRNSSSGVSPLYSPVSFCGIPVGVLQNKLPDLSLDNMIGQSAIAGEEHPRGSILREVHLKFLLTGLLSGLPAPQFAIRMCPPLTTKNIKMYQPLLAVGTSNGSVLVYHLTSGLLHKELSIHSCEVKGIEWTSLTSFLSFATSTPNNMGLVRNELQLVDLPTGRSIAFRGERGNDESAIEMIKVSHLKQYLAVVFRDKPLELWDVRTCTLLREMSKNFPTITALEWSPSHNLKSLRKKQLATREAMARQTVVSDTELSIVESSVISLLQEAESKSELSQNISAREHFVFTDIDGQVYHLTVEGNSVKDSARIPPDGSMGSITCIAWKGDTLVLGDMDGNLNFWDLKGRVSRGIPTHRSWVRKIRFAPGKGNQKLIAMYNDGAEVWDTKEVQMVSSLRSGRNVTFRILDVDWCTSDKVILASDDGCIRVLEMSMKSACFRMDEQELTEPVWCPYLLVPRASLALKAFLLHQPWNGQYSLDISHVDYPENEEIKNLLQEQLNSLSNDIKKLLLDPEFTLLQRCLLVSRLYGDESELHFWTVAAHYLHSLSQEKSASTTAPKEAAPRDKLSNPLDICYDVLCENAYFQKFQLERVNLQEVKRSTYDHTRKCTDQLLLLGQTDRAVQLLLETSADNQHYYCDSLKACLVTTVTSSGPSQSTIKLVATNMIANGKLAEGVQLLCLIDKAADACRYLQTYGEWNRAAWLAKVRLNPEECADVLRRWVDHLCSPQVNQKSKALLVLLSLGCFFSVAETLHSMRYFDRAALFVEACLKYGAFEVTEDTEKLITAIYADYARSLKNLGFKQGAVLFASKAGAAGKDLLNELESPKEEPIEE
inactive: [1] 0.063 | [2] -0.067 | [3] -0.229 | [4] 0.051 | [5] 0.056 | [6] -0.121 | [7] -0.018 | [8] 0.046 | [9] 0.038 | [10] 0.051

TRIM23 (UniProt P36406)
inactive: [1] -0.006 | [2] -0.121 | [3] -0.091 | [4] 0.001 | [5] -0.004 | [6] 0.088 | [7] 0.126 | [8] 0.002 | [10] 0.028

UTP4 (UniProt Q969X6)
inactive: [1] -0.04 | [2] -0.013 | [3] 0.021 | [4] 0.035 | [5] 0.039 | [6] 0.143 | [7] -0.042 | [8] -0.014 | [9] 0.058 | [10] -0.025

TRIM28 (UniProt Q13263)
Chain of UniProt Q13263 (Q13263 whole entry, looked up): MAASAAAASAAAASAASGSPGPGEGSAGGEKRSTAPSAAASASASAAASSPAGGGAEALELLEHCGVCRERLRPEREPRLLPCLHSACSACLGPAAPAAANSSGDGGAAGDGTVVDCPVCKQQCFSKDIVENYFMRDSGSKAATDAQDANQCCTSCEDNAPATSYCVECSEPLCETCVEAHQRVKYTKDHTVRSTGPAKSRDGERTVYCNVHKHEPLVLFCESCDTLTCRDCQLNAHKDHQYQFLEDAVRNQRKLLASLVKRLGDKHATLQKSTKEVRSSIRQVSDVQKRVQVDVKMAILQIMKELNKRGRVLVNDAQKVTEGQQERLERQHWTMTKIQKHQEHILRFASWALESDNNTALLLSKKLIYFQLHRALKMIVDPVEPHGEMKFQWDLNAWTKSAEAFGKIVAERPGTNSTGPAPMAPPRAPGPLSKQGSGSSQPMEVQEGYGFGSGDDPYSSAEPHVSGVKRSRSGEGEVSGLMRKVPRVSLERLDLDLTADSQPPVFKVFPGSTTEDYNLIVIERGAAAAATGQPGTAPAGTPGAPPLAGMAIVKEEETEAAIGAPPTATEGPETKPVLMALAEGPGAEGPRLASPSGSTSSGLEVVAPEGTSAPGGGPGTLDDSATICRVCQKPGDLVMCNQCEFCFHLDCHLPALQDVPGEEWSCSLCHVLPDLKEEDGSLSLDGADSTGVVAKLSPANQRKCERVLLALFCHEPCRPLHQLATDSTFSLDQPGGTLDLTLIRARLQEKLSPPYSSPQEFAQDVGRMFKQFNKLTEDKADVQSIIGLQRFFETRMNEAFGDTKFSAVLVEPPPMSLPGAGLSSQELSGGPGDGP
inactive: [1] 0.005 | [2] 0.011 | [3] -0.013 | [4] -0.035 | [5] -0.014 | [6] 0.013 | [7] -0.02 | [8] 0.004 | [9] -0.035 | [10] 0.009

TSG101 (UniProt Q99816)
inactive: [1] -0.096 | [2] -0.034 | [3] -0.014 | [4] -0.081 | [5] -0.092 | [6] -0.007 | [7] 0.033 | [8] -0.024 | [9] -0.033 | [10] 0.052

TMEM41A (UniProt Q96HV5)
inactive: [1] -0.037 | [3] -0.008 | [4] -0.01 | [5] 0.054 | [6] -0.049 | [8] 0.082 | [9] 0.026 | [10] 0.062
active: [2] 0.276

TMEM219 (UniProt Q86XT9)
inactive: [1] -0.211 | [2] 0.027 | [3] -0.243 | [4] 0.216 | [5] -0.11 | [6] 0.032 | [7] 0.092 | [9] 0.063

VWA8 (UniProt A3KMH1)
inactive: [1] -0.113 | [2] -0.001 | [3] -0.099 | [4] -0.018 | [5] -0.158 | [6] -0.016 | [7] -0.057 | [8] 0.067 | [9] 0.036
active: [10] -0.255

UHRF1BP1L (UniProt A0JNW5)
inactive: [1] 0.055 | [2] -0.002 | [3] 0.105 | [4] 0.005 | [5] -0.003 | [6] -0.029 | [7] 0.036 | [8] 0.038 | [9] -0.065 | [10] 0.007

TMEM164 (UniProt Q5U3C3)
inactive: [1] -0.097 | [2] -0.155 | [3] 0.023 | [4] -0.021 | [5] 0.048 | [6] 0.037 | [7] 0.002 | [9] 0.059 | [10] -0.067

TNPO2 (UniProt O14787)
inactive: [1] -0.004 | [2] 0.129 | [3] -0.122 | [4] -0.111 | [5] -0.173 | [6] -0.087 | [7] -0.076 | [8] -0.011 | [9] -0.011 | [10] 0.043

TUT4 (UniProt Q5TAX3)
inactive: [1] -0.281 | [2] 0.074 | [3] -0.153 | [4] 0.01 | [5] -0.105 | [6] -0.116 | [7] -0.097 | [8] -0.066 | [9] -0.049 | [10] -0.01

XIAP (UniProt P98170)
Chain of UniProt P98170 (P98170 whole entry, looked up): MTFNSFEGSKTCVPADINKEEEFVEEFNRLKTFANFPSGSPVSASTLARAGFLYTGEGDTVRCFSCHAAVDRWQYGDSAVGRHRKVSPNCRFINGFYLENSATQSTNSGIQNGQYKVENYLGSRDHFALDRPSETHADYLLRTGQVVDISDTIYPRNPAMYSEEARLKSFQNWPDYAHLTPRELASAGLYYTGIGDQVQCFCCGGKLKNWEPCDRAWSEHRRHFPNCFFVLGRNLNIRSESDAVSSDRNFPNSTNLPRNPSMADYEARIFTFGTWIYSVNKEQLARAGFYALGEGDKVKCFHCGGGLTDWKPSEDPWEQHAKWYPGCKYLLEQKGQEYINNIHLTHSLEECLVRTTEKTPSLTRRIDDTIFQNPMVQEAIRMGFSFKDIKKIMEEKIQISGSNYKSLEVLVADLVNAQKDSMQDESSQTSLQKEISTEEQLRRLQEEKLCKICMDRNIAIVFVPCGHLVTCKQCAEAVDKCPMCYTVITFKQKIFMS
inactive: [1] -0.111 | [2] -0.046 | [3] 0.366 | [4] 0.061 | [5] -0.027 | [6] -0.288 | [7] 0.029 | [9] -0.078 | [10] 0.095
